# Laboratory results published in PubChem BioAssay (NCATS).
# Inconclusive results are not listed. Where a call stands in place of a potency, no number is given. A number with no mark means an inactive call. Activity calls are given as the source filed them. Calls follow the shape of the dose curve; as a rule, active = well fitted curve in the direction sought with a large enough effect; inconclusive = small, poorly fitted or top-dose-only effect, or another doubt; inactive = no such curve, though single readings can be large; an effect the other way counts as inactive or inconclusive.
# Legend:
# MKL-1 = assay: qHTS assay to identify novel small-molecules to repurpose for Merkel cell carcinoma treatment (AID 1296009); conditions: MCC and control cell lines, CellTiter-Glo viability, 72 h; series mostly up to 46 µM; also: nearly all actives have a fitted effect of over 60% in size
# Outline: (§1)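 72 hr, 37 degree celsius; NPC 8-pt / MIPE 11-pt dose response; compound pinned in DMSO; CellTiter-Glo, 10 min RT, luminescence; normalized to no-cell and DMSO controls.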
# MKL-2 = assay: as above; conditions: MCC and control cell lines, CellTiter-Glo viability, 72 h; series mostly up to 46 µM
# Outline: as §1
# NIH3T3 = assay: as above; conditions: MCC and control cell lines, CellTiter-Glo viability, 72 h; series mostly up to 44.8 µM
# Outline: as §1
# UISO = assay: as above; conditions: MCC and control cell lines, CellTiter-Glo viability, 72 h; series mostly up to 46 µM
# Outline: as §1
# WaGa = assay: as above; conditions: MCC and control cell lines, CellTiter-Glo viability, 72 h; series mostly up to 46 µM
# Outline: as §1
# C33A = assay: Primary qHTS to identify gynecologic anti-cancer compounds using libraries of approved drugs and bioactive compounds (AID 1345084); conditions: Gynecologic cancer cell panel viability, ATPlite luminescence, 48 h; series mostly up to 57.5 µM; also: nearly all actives have a fitted effect of over 55% in size
# Outline: (§2)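 In this quantitative HTS, cell killing is estimated from loss of ATP-dependent luciferase light. Cells see five compound concentrations over a 48 h exposure.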
# CASKI = assay: as above; conditions: Gynecologic cancer cell panel viability, ATPlite luminescence, 48 h; series mostly up to 57.5 µM
# Outline: as §2
# Es-2 = assay: as above; conditions: Gynecologic cancer cell panel viability, ATPlite luminescence, 48 h; series mostly up to 57.5 µM
# Outline: as §2
# CAOV3 = assay: as above; conditions: Gynecologic cancer cell panel viability, ATPlite luminescence, 48 h; series mostly up to 57.5 µM
# Outline: as §2
# Potency is read from the fitted curve at half-maximal effect.
compound,measurement,setting,value
Cc1cc(NC(=O)Nc2ccc(N(C)C)cc2)c2cc(F)cc(F)c2n1,Potency,MKL-1,inactive
same,Potency,MKL-2,inactive
same,Potency,NIH3T3,inactive
same,Potency,UISO,inactive
same,Potency,WaGa,inactive
CCNC(=O)c1noc(-c2cc(C(C)C)c(O)cc2O)c1-c1ccc(CN2CCOCC2)cc1,Potency,MKL-2,inactive
same,Potency,UISO,166 nM (active)
CO[C@H]1/C=C\O[C@@]2(C)Oc3c(C)c(O)c4c(O)c(c5c(nc6cc(C)ccn65)c4c3C2=O)NC(=O)C(C)=CC=C[C@H](C)[C@H](O)[C@@H](C)[C@@H](O)[C@@H](C)[C@H](OC(C)=O)[C@H]1C,Potency,MKL-2,inactive
same,Potency,UISO,inactive
NS(=O)(=O)c1ccc(Nc2nc(OCC3CCCCC3)c3[nH]cnc3n2)cc1,Potency,MKL-2,inactive
same,Potency,UISO,2350 nM (active)
same,Potency,C33A,inactive
same,Potency,CASKI,inactive
same,Potency,Es-2,inactive
Cc1ccc(NC(=O)Nc2cc(C(F)(F)F)ccc2F)cc1Nc1ccc2c(c1)NC(=O)C2=Cc1ccc[nH]1,Potency,MKL-2,inactive
same,Potency,UISO,18700 nM (active)
CN1CC(=O)NC1=NC(=O)Nc1cccc(Cl)c1,Potency,UISO,inactive
same,Potency,WaGa,inactive
CCCCC(F)(F)[C@@]1(O)CC[C@H]2[C@H](CC(=O)[C@@H]2CCCCCCC(=O)O)O1,Potency,C33A,inactive
same,Potency,CAOV3,inactive
same,Potency,CASKI,inactive
same,Potency,Es-2,inactive
CCC(=O)N1CCN(c2ccc(-n3c(=O)ccc4cnc5ccc(-c6cnc7ccccc7c6)cc5c43)cc2C(F)(F)F)CC1,Potency,MKL-2,inactive
same,Potency,UISO,46.9 nM (active)
same,Potency,WaGa,inactive
same,"activity change, negative = cytotoxicity",CAOV3,-22.6% [at 11.6 µM]
same,Potency,Es-2,141 nM (active)
